S aureus helic: S. aureus DNA helicase inhibition; purified S. aureus helicase, fluorescence unwinding assay; inhibition, % (test concentration not listed); actives 0.05% (n = 120,000); in the data active = inhibition above about 25%, passing the limit was not always enough;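 also: 0% = mean of negative control wells and 100% = mean of positive control wells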
Sa growth 42C: inhibitors of Staphylococcus aureus growth at 42 °C; AID 720641; relative growth, % (no concentration beside the values); actives 0.53% (n = 170,000); S. aureus RN4220 growth, OD600, 20 h; stronger effect = lower value;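 active = relative growth at most 50% at the other temperature and 20+ points below 30 °C, or under 10% at both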
* hit, by the source's call; / = not tested or not shown. In the library only some 0.52% were active in any assay of this set; here they are far more common.

SMILES | S aureus helic | Sa growth 42C
Cc1n[nH]c(C)c1N1C(=O)c2cccc3c(Br)ccc(c23)C1=O | 43 | 102
O=C(OCc1ccc(F)cc1)c1cc(-c2ccco2)nc2ccccc12 | 1 | 6.6*
CC(=O)OCC(=O)NCCCOc1cccc(CN2CCCCC2)c1 | / | 103
CCCSc1nnc(-c2c[nH]c3ccccc23)n1CC | -6 | 79
Ic1ccc(OCCCCn2ccnc2)cc1 | 10 | 1.3*
Cc1c(CC#N)ccc2ccccc12 | / | 99
COc1ccc(C)cc1NC(=O)c1oc2ccc(S(=O)(=O)N3CCOCC3)cc2c1C | / | 112
O=C1CSC(=S)N1c1cccc(C(F)(F)F)c1 | -2 | /
O=C(CN1CCCN(Cc2ccc(F)cc2)S1(=O)=O)NCc1ccccc1Cl | / | 101
O=C1CC(C2CCCC=C2N2CCOCC2)C(=O)N1Cc1ccccc1 (configuration not stated) | 3 | 100
N#Cc1c(Cl)cccc1-n1ccnc1 | -23 | 91
COc1ccc(N2CC(NC(=O)Cc3cccs3)CC2=O)cc1 (configuration not stated) | / | 109
Cc1ccc(C)c(N2CCN(C(=O)C(C)n3c(C)c4cnn(-c5ccccc5)c(=O)c4c3C)CC2)c1 (configuration not stated) | / | 110
O=C(N[C@@H](CO)[C@H](O)c1ccc([N+](=O)[O-])cc1)C(Cl)Cl | / | 0.2*
O=C(/C=C/C(=O)c1ccccc1)c1ccccc1 | 32 | -0.4*
CSc1ccccc1C(=O)Nc1ncn[nH]1 | 1 | 94
COc1ccc(-c2cc(=NCCc3ccccc3)c3cc(C)ccc3o2)cc1 | 46* | 14
O=C(/C=C(\O)c1ccccc1)C(F)(F)C(F)F | 3 | -0.8*
CC(C)(O/N=C(\C(=O)N[C@@H]1C(=O)N2C(C(=O)[O-])=C(C[n+]3ccccc3)CS[C@H]12)c1csc(N)n1)C(=O)O | / | 77
CC1(C)NN(CCO)C(=Nc2ccccc2)S1 | 22 | 104
Cc1nc2c(C(=O)NCc3ccccc3)c[nH]n2c(=O)c1Cc1ccccc1Cl | / | 0.7*
CCOc1ccc2c(c1)s/c(=N\C(=S)NC(=O)CN1C(=O)CCC1=O)n2C | 19 | 109
O=c1c(=NNc2ccccc2)c(=O)c2ccccc12 | / | 99
CCN(Cc1ccccc1)C(=O)Nc1c[nH]c2ccccc12 | -13 | 3.6*
Cc1ccccc1-c1nc(CNC(=O)Nc2ccccc2)c(C)o1 | / | 78
SMILES | S aureus helic | Sa growth 42C
CC1CN(C(=O)C2CCCO2)CC(C)O1 (configuration not stated) | -3 | 103
Cc1[nH]c2ccc(C(=O)NCC3CCCO3)cc2c1C (configuration not stated) | 29* | 103
N=C1SC2CS(=O)(=O)CC2N1c1cccc(C(F)(F)F)c1 (configuration not stated) | -18 | 111
c1coc(C2=NCCN2)c1 | 9 | 87
FC(F)Sc1ccc(N=C=S)cc1 | 3 | -0.8*
CC(C)n1c(=S)[nH]c2scc(-c3cccs3)c2c1=O | 9 | 3.9*
CCn1c2ccccc2c2cc(N=C=S)ccc21 | 4 | 128
COCC(C)NCc1cc(=O)oc2cc(C)c(C(C)C)cc12 (configuration not stated) | -9 | 87
FC(F)Oc1ccc(N=C=S)cc1 | -3 | 92
CCCC(=O)Oc1c[nH]c2ccccc12 | / | 3.9*
CN(Cn1nc(-c2ccc3c(c2)OCO3)oc1=S)C1CCCCC1 | 2 | 45*
CN1CCC(N(C)C2CCN(Cc3ccccc3)CC2)CC1 | 7 | 96
Cc1noc2ncnc(N3CCCC(C(=O)Nc4cc(F)ccc4F)C3)c12 (configuration not stated) | / | 105
c1ccc(CNc2nnnn2-c2ccccc2)cc1 | 3 | 106
Nc1ccn([C@@H]2O[C@H](CO)[C@@H](O)C2(F)F)c(=O)n1 | / | 0.3*
NC(=O)c1cc(Cl)nc2ccccc12 | 7 | 99
Cn1nc(-c2ccc(F)cc2)nc2c(=O)n(C)c(=O)nc1-2 | -132 | 0.2*
CCCCN(CC)c1nc(N)c2c(N)nc(SCC(=O)O)cc2c1C#N | -15 | 6.2*
CCCc1cc(=O)n2[nH]cc(-c3ccc(Cl)cc3)c2n1 | 36 | -0.6*
Cc1cc(C)n(-c2nc(NC(C)C)nc(NC(C)C)n2)n1 | 7 | -0.4*
Nc1ncc(Cc2cccc(Cl)c2)s1 | 10 | 111
c1csc(-c2nc3cnccn3c2NC2CCCCC2)c1 | 12 | 86
CC(=O)O[C@H]1C[C@@]2(C)[C@@H](C[C@@H](O)C3[C@]2(C)CC[C@H]2[C@H](C)[C@H](O)CC[C@]32C)/C1=C(/CCC=C(C)C)C(=O)O (some centres not stated) | / | 0.6*
CC1=NN(c2cccc(SC(F)F)c2)C(=O)C1 | 7 | 57
Cc1ccc(S(=O)(=O)N2CCc3cc(C(=O)Nc4ccc(C)c(C)c4)ccc32)cc1 | / | 92
SMILES | S aureus helic | Sa growth 42C
CC1(C)CC(=O)C2=C(C1)Oc1ccccc1C2CC(=O)c1ccc(O)cc1 (configuration not stated) | 2 | 91
CCc1noc(C)c1C(=O)OCC(=O)NC12CC3CC(CC(C3)C1)C2 | -3 | 93
O=C1CSc2ccc(C(=O)NCCCN3CCCCC3)cc2N1 | 14 | 97
O=C(O)C(Cc1ccccc1)NS(=O)(=O)/C=C/c1ccccc1 (configuration not stated) | -8 | /
O[N+]1=CC=CCC1=S.On1ccccc1=S.[Zn] | / | -0.3*
Cc1ccc(C)c(-c2nnc(NC(=O)c3cccc(S(C)(=O)=O)c3)o2)c1 | 12 | 5.5*
O=C(Nc1ccc([N+](=O)[O-])cc1Cl)c1cc(Cl)ccc1O | / | -0.6*
COc1cc(C#N)ccc1OCc1nc(-c2ccc(Cl)cc2)no1 | 0 | 93
CCC(=O)O[C@H]1[C@H](O[C@@H]2[C@@H](C)[C@H](O[C@H]3C[C@@](C)(OC)[C@@H](O)[C@H](C)O3)[C@@H](C)C(=O)O[C@H](CC)[C@@](C)(O)[C@H](O)[C@@H](C)C(=O)[C@H](C)C[C@@]2(C)O)O[C@H](C)C[C@@H]1N(C)C | / | -0.9*
O=C(Nc1ccccc1)c1cccc(-c2nnc(-c3ccccc3)o2)c1 | 4 | 120
CCC(=O)c1cc(Cl)cc(Cl)c1O | 8 | 124
Cc1cc2cc(CNC(=O)Cc3cccc4ccccc34)ccc2[nH]1 | 13 | 102
Cc1nnc(Nc2ccc(N3CCCCC3)cc2)[nH]c1=O | 13 | 102
CC(=O)N=Nc1c2[nH]c3ccccc3nc-2c2ccccc12 | 17 | 7.6*
O=C(c1ccccc1)N1CCN(c2ccc(NCc3ccc4c(c3)OCO4)cc2)CC1 | 11 | 115
Cc1ccc(CN(C)c2nc(-c3cccnc3)nc3sc4c(c23)CCCC4)o1 | -6 | 2.1*
Cc1nn(CC(=O)c2ccc(Br)cc2)c(N)[n+]1C | -14 | /
O=C(O)C1CCCCC1C(=O)N(Cc1ccccc1)Cc1ccccc1 (configuration not stated) | 20 | 165
c1ccc(CN2CCN(CC3CCCCC3)CC2)cc1 | 3 | 95
Cc1cc(NC(=O)c2ccccc2)nc2c1c(=O)oc1ccccc12 | -5 | /
CCCn1cnc2cc(NCc3ccc(Cl)cc3Cl)ccc21 | 3 | 0.5*
CC1CN(CN2C(=O)c3ccccc3C2=O)CC(C)O1 (configuration not stated) | 13 | 91
O=C(Nc1ccc2ccccc2n1)c1cccs1 | / | 76
CCC(Oc1ccc(C(C)(C)CC)c(C)c1)C(=O)O (configuration not stated) | 1 | 55
Cc1ccc(C)c([C@H]2[C@H](C(=O)c3ccccc3)N3c4ccccc4C=CC3C2(C#N)C#N)c1 (some centres not stated) | -6 | 56
SMILES | S aureus helic | Sa growth 42C
CCCCCNC(=O)CCCCCn1c(=O)[nH]c2ccsc2c1=O | / | 95
CC(C)c1nc2nc(N)nc(N)c2nc1C(C)C | 2 | 110
COc1cccc2sc(Nc3sc4c(c3C(N)=O)CCCC4)nc12 | -2 | 1.1*
NS(=O)(=O)c1ccc(CNC(=O)c2ccccc2Oc2ccccc2)cc1 | 13 | 103
CCOc1ccccc1CNc1ncn[nH]1 | -4 | 77
CCN(CC)CC(O)COc1ccc(OC)cc1 (configuration not stated) | 0 | /
